Only some compounds are listed: those with a hit (about 4.2% of all), similar ones and a draw of the others.
Mito fusion yeast = blocks mitochondrial division or promotes mitochondrial fusion; S. cerevisiae fusion-defective mutant growth rescue, CellTiterGlo 48 h; Potency, µM (highest dose often 46.1 µM), inactives show at the top dose growth rescue (activation), most hits filed as activators; actives 0.23% (n = 320,000); AID 485298; further: % of control where 0% means no effect; nearly all actives have a fitted effect of over 45% in size
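Luminescent cell viability in 1536-well qHTS format served as the measure of rescued growth in ts fusion-mutant S. cerevisiae cultured on non-fermentable YPEG for 48 hours at 37C.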
MCF10A rerep = DNA re-replication induction in MCF 10a cells; MCF 10A DNA re-replication, Hoechst nuclear intensity, 48 h; Potency, µM (titrated, usually from 46.1 µM), for inactives: at the highest dose activity, positive = re-replication, usual class: activators; actives 2.9% (n = 350,000); further: % of control where 0% means no effect; nearly all actives have a fitted effect of over 50% in size
SW480 rerep = DNA re-replication induction in SW480 cells. SW480 DNA re-replication, Hoechst DNA content imaging, 48 h. Potency, µM (doses to about 46.1 µM), for the others: at the highest dose re-replication activation, actives largely listed as activators. actives 1.8% (n = 340,000). AID 624297; further: % of control where 0% means no effect; nearly all actives have a fitted effect of over 55% in size
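Image-based DNA-content assay: after two days of treatment, nuclei were labelled with the DNA dye Hoechst and imaged, and hits were compounds raising the count of nuclei showing high fluorescence intensity.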
A-T KAP1 phos = potential ataxia-telangiectasia treatments restoring KAP-1 phosphorylation | Potency, µM (top dose mostly 57.5 µM), inactives show at the top dose activation, usual class: activators | F2112 A-T fibroblasts, KAP-1 phosphorylation AlphaLISA; neocarzinostatin DNA damage 30 min before lysis | actives 0.19% (n = 320,000); further: % of control where 0% means no effect; nearly all actives have a fitted effect of over 45% in size
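ATM-like activity read as KAP-1 phosphorylation via AlphaLISA donor/acceptor antibody pairs after lysis and 6 hr at 25C. Cells were ATM-null patient fibroblasts (F2112, hTERT), dosed 60 min, then exposed to the DSB inducer NCS for 30 min.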
Integrin act MD = activators of alpha7 integrin expression for muscular dystrophy; alpha7betagal myoblasts, beta-gal FDG fluorescence, 48 h; Potency, µM (highest dose often 38.3 µM), inactives show at the top dose activation, most hits filed as activators; actives 0.064% (n = 350,000); AID 624291;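 further: 100% = response of the positive control SU9516; nearly all actives have a fitted effect of over 60% in size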
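alpha7betagal+/- myoblasts (passage 13, 250/well) treated 48 h at 37C with compounds at 1:260 dilution of DMSO stock. Lysed, then beta-galactosidase activity read as FDG fluorescence (ex 480/em 540) after 30 min, with pre-read for autofluorescence.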
The depositor's hits bear a star. The call rests on the fitted dose curve; in most records, active means well fitted activation curve with a large enough effect; inconclusive means small, poorly fitted or top-dose-only effect; inactive means no such curve, though single readings can be large or run the other way. Potency means the concentration at half of the fitted maximal effect.

Cc1cccc(-c2cnn(-c3ccccc3)c2N)c1 was read as Mito fusion yeast 2%, MCF10A rerep 4%, SW480 rerep 18µM*, A-T KAP1 phos 9% and Integrin act MD 11%.
`COc1cc(C(c2c(C)[nH][nH]c2=O)c2c(C)[nH][nH]c2=O)ccc1OCc1ccc([N+](=O)[O-])cc1` gave Mito fusion yeast 0%, MCF10A rerep 21µM*, SW480 rerep inconclusive, A-T KAP1 phos 3% and Integrin act MD 0%.
`CCCC(C)c1nc(C(N)=O)c2[nH]c(=O)n(-c3ccc(OC)c(OC)c3)c2n1` (stereo not drawn) gave Mito fusion yeast 14%, MCF10A rerep 0%, SW480 rerep -40%, A-T KAP1 phos 2% and Integrin act MD -29%.
For O=C(CCN1CCN(C(c2ccccc2)c2ccccc2)CC1)N/N=C/c1ccc(O)cc1O the results were Mito fusion yeast 0%, MCF10A rerep 18%, SW480 rerep 13%, A-T KAP1 phos 8% and Integrin act MD 1%.
Screening O=C(Cc1ccccc1)NCC(=O)N1CCN(Cc2cccc(Cl)c2)CC1 returned MCF10A rerep -6%, SW480 rerep -2%, A-T KAP1 phos -3% and Integrin act MD -1%.
Screening CCCCCCCCOc1ccc(C(=O)O)cc1 returned Mito fusion yeast 13µM*, MCF10A rerep -32%, SW480 rerep -3% and A-T KAP1 phos -16%.
`N#C/C(=C\c1cccc(Br)c1)C(=O)N1CCCCC1` gave Mito fusion yeast -33%, MCF10A rerep 23µM*, SW480 rerep inconclusive, A-T KAP1 phos 31% and Integrin act MD 19%.
`O=S1(=O)N[C@@H](Cc2ccccc2)COc2ccc(Cl)cc21` gave Integrin act MD 18%.
For Cc1cc(C)cc(N2C(=O)C=CC2=O)c1 the results were MCF10A rerep 6.5µM*, SW480 rerep 16µM* and Integrin act MD -45%.
`O=C(NCCc1ccccc1)C(c1cccs1)N(C(=O)CCl)c1ccc(Cl)cc1` (stereo not drawn) gave Mito fusion yeast -9%, MCF10A rerep 12µM*, SW480 rerep 10µM*, A-T KAP1 phos 14% and Integrin act MD -60%.
`O=S(=O)(NCc1ccncc1)c1ccc(S(=O)(=O)NCC2CCCO2)cc1` (stereo not drawn) gave Mito fusion yeast 1%, MCF10A rerep 6.5µM*, SW480 rerep 19%, A-T KAP1 phos 4% and Integrin act MD -30%.
`CCOC(=O)C1(CC2CC2)CCN(Cc2cnc(-c3ccc(OC)cc3)nc2)CC1` gave Mito fusion yeast 3%, MCF10A rerep 13µM*, SW480 rerep -45%, A-T KAP1 phos 7% and Integrin act MD 13%.
For CCCCNc1ncnc2c1cnn2-c1ccc(Cl)cc1 the results were Mito fusion yeast 28%, MCF10A rerep inconclusive, SW480 rerep 8.2µM*, A-T KAP1 phos 3% and Integrin act MD -22%.
CCOc1ccccc1N1C(=O)CC(Sc2n[nH]c(-c3ccccc3)n2)C1=O (stereo not drawn) was read as Mito fusion yeast -6%, MCF10A rerep 15µM*, SW480 rerep inconclusive, A-T KAP1 phos -4% and Integrin act MD -37%.
For COC(=O)CCN1CCN(S(=O)(=O)c2ccccc2Br)CC1 the results were Mito fusion yeast -5%, MCF10A rerep -3%, SW480 rerep -1%, A-T KAP1 phos -3% and Integrin act MD -19%.
`COC(=O)CCC(=O)OC` gave MCF10A rerep inconclusive, SW480 rerep 4.6µM*, A-T KAP1 phos 10% and Integrin act MD 25%.
Screening CCN(c1ccc(OC)cc1)S(=O)(=O)c1cc(-c2cc(C)no2)ccc1C(C)C returned Mito fusion yeast -5%, MCF10A rerep 10µM*, SW480 rerep 1%, A-T KAP1 phos 14% and Integrin act MD -46%.
`CN(C)C(=O)N1CCc2ccc([N+](=O)[O-])cc21` gave Integrin act MD -1%.
Screening CCOC(=O)c1cccc(NS(=O)(=O)c2c(C)[nH]c(=O)[nH]c2=O)c1 returned Mito fusion yeast 2%, MCF10A rerep 3%, SW480 rerep -16%, A-T KAP1 phos -4% and Integrin act MD -18%.
Screening Cn1ncc(Cl)c1C(=O)NC1C2CC3CC(C2)CC1C3 (stereo not drawn) returned Mito fusion yeast 5%, MCF10A rerep 7%, SW480 rerep -12%, A-T KAP1 phos 0% and Integrin act MD 5%.
`Cc1ccc2cc3c(NC(=O)c4ccco4)nn(CC(C)C)c3nc2c1` gave Mito fusion yeast 2%, MCF10A rerep inconclusive, SW480 rerep 9.2µM*, A-T KAP1 phos 33% and Integrin act MD 6%.
Screening Cn1c2ccccc2c(=O)c2cc(C#Cc3ccccn3)ccc21 returned Mito fusion yeast 10%, MCF10A rerep -21%, SW480 rerep -4%, A-T KAP1 phos 18% and Integrin act MD 6%.
`COc1ccc(-n2ncc(N(C)n3cccc3)c(Cl)c2=O)cc1` gave Mito fusion yeast 5%, MCF10A rerep 2%, SW480 rerep -6%, A-T KAP1 phos -3% and Integrin act MD 18%.
Screening CCC(Oc1ccc2c(=O)c(-c3ccccc3OC)coc2c1)C(=O)OCc1ccccc1 (stereo not drawn) returned Mito fusion yeast 7%, MCF10A rerep 13%, SW480 rerep -5%, A-T KAP1 phos 1% and Integrin act MD -10%.
COc1ccc(-c2cc(C(=O)N3CCN(c4ccccc4)CC3)c3ccccc3n2)cc1 was read as Mito fusion yeast 6%, MCF10A rerep 13µM*, SW480 rerep 1.8µM*, A-T KAP1 phos 0% and Integrin act MD -6%.
For CCC(=O)Nc1nc(C)c(-c2csc(Nc3cccc(O)c3)n2)s1 the results were Mito fusion yeast 2%, MCF10A rerep 21µM*, SW480 rerep inconclusive, A-T KAP1 phos 7% and Integrin act MD -51%.
Screening Cc1ccc(S(=O)(=O)N2CCOCC2)cc1C(=O)OCC(=O)Nc1ccc2[nH]c(=O)[nH]c2c1 returned Mito fusion yeast -2%, MCF10A rerep 4%, SW480 rerep 1%, A-T KAP1 phos 1% and Integrin act MD 18%.
Screening CC1C(=O)N(Cc2cn(Cc3ccco3)nn2)CCS(=O)(=O)N1Cc1ccc(-c2ccc(Cl)c(Cl)c2)cc1 (stereo not drawn) returned Integrin act MD 7%.
`CC(=O)N1CCc2c(sc(NC(=O)c3ccc([N+](=O)[O-])o3)c2C(N)=O)C1` gave Integrin act MD -65%.
For CCNC(=S)N(Cc1cc2cc(C)cc(C)c2[nH]c1=O)C1CCCC1 the results were Mito fusion yeast 4%, MCF10A rerep 6%, SW480 rerep -3%, A-T KAP1 phos 4% and Integrin act MD -16%.

Screening results: PubChem, National Center for Advancing Translational Sciences (NCATS)
